# Only some compounds are listed: those with a hit (about 19% of all), similar ones and a draw of the others.
# IL1B secr inh: qHTS for Inhibitors of Inflammasome Signaling: IL-1-beta AlphaLISA Primary Screen; THP-1 LPS/ATP IL-1B secretion, AlphaLISA, 16 h; active compounds read low; activity change, % at 57.5 µM; AID 743279, 2014; actives 4.7% (n = 360,000); in the data active = activity change below about -50%; inconclusive = mostly about -30% to -49%; note: % is set by controls: 0 for no effect and ±100 for the full control effect
#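 Secreted IL-1B measured by AlphaLISA bead assay after 16 h compound exposure of THP-1 cells; compounds (final up to 57.5 uM) added 1 h before LPS (250 ng/mL) and ATP (1.25 mM) stimulation; lower signal means less secretion.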
# MCF10A rereplic: A quantitative high throughput screen for small molecules that induce DNA re-replication in MCF 10a normal breast cells. MCF 10A DNA re-replication, Hoechst nuclear intensity, 48 h. AID 624296, 2012. Potency, µM (highest dose often 46.1 µM), for the others: at the highest dose activity, positive = re-replication, hits mostly activators. actives 2.9% (n = 350,000); note: potency is the fitted concentration of half-maximal effect; % of control where 0% means no effect; nearly all actives have a fitted effect of over 50% in size
# SW480 rerep: A quantitative high throughput screen for small molecules that induce DNA re-replication in SW480 colon adenocarcinoma cells | SW480 DNA re-replication, Hoechst DNA content imaging, 48 h | Potency, µM (highest dose often 46.1 µM), for the others: at the highest dose re-replication activation, actives largely listed as activators | actives 1.8% (n = 340,000); note: potency is the fitted concentration of half-maximal effect; % of control where 0% means no effect; nearly all actives have a fitted effect of over 55% in size
#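 SW480 cells exposed to compounds for 48 hr at 37 C, 5% CO2, then Hoechst-stained 40 min. Nuclear DNA content imaged by fluorescence scanning (405 nm excitation, 500-530 nm emission); re-replication scored as increased high-intensity nuclei.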
# TDP1 cell noCPT: qHTS for Inhibitors of human tyrosyl-DNA phosphodiesterase 1 (TDP1): qHTS in cells in absence of CPT | actives 15% (n = 420,000) | AID 686978, 2013 | Potency, µM (doses to about 46.2 µM), inactives show top-dose activity change, negative = growth inhibition, hits mostly inhibitors | DT40 Tdp1-/- hTDP1 cells, no CPT, ATP luminescence, 48 h; note: potency is the fitted concentration of half-maximal effect; % is set by controls: 0 for no effect and ±100 for the full control effect; nearly all actives have a fitted effect of over 55% in size
#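 DT40 Tdp1-/-;hTDP1 cells, no CPT (DMSO vehicle only), 400 cells/well; compounds pin-transferred; ≥48 hr, 37 °C; CellTiter-Glo 30 min RT dark, luminescence read.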
# DT40 TDP1 CPT: qHTS for Inhibitors of human tyrosyl-DNA phosphodiesterase 1 (TDP1): qHTS in cells in presence of CPT | chicken DT40 Tdp1-/-;hTDP1 cells + 20 nM CPT, ATP luminescence, 48 h | Potency, µM (doses to about 46.2 µM), for inactives: at the top dose activity change, negative = growth inhibition, usual class: inhibitors | actives 12% (n = 420,000); note: potency is the fitted concentration of half-maximal effect; % is set by controls: 0 for no effect and ±100 for the full control effect; nearly all actives have a fitted effect of over 55% in size
#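 Cell growth measured by CellTiter-Glo luminescence after a minimum 48 h, 37 C compound exposure with 20 nM CPT in Tdp1-knockout DT40 cells stably expressing hTDP1, seeded 400/well; qHTS titration format.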
# Chronic BCR inh: qHTS Assay to Find Inhibitors of Chronic Active B-Cell Receptor Signaling; ABC-DLBCL IkBa-CBG/CBR reporter, luminescence ratio, 4 h; Potency, µM (titrated, usually from 46.1 µM), for inactives: at the top dose activity change, negative = inhibition, actives largely listed as inhibitors; actives 0.05% (n = 340,000); AID 493014, 2011; active = well fitted inhibition curve with a large enough effect in the signal ratio, with a control signal flat, not every such curve was filed as active; inconclusive = small, poorly fitted or top-dose-only effect, or effect the other way, or a change in a side signal; the % refers to the signal ratio;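 note: potency is the fitted concentration of half-maximal effect; plate controls were basal doxycycline-induced cells for no effect and cells given 10 µM MG132 for full effect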
#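 TMD8 ABC-DLBCL cells carrying doxycycline-inducible green luciferase fused to IkappaBalpha plus unfused red luciferase were exposed to compounds (up to 46 uM) for 4 hrs at 37C. Activity came from the overlap-corrected green/red luminescence ratio.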
# * hit, by the source's call; i = inactive; u = inconclusive; x = not tested or not shown; [ ] = remark or other dose. Unless noted, calls come from the whole dose curve; as a rule, active = well fitted curve in the direction sought with a large enough effect; inconclusive = small, poorly fitted or top-dose-only effect, or another doubt; inactive = no such curve, though single readings can be large; an effect the other way counts as inactive or inconclusive.
SMILES,IL1B secr inh,MCF10A rereplic,SW480 rerep,TDP1 cell noCPT,DT40 TDP1 CPT,Chronic BCR inh
COc1ccc(S(=O)(=O)N(C(=O)c2ccncc2)c2ccc3oc(C)c(C(C)=O)c3c2)cc1,x,x,x,2.3µM*,3.7µM*,x
COCCn1c(N)c(C#N)c2nc3ccccc3nc21,0,u,u,-19%,-27%,u
Cc1ccc(S(=O)(=O)Nc2ccc(O)c3ccccc23)c(C)c1,-81*,21µM*,1%,5.2µM*,3.7µM*,u
O=C(c1ccccc1)N1CCN(Cc2c[nH]c3ccccc23)CC1,-83*,-1%,3%,u,u,-3%
CCOc1ncccc1C(=O)OC(C)C(=O)Nc1ccc(Cl)cn1 (configuration not stated),27,21%,-6%,u,-27%,u
CCCC(=O)Nc1nc(C)c(-c2csc(Nc3ccccc3OC)n2)s1,-9,9%,-2%,u,-28%,4%
Nc1ccc(-c2nc(-c3ccccc3)nc3ccccc23)cc1,u,16µM*,23µM*,9%,-3%,10%
N#CCCn1c(=O)c(-c2ccc(F)cc2)nc2cnc(Oc3ccccc3)nc21,x,x,x,-19%,12%,x
COc1cccc(CNC(=O)CCNC(=O)N2CCn3c2nc2ccccc23)c1,u,0%,-2%,16%,-13%,-7%
CCN1CCc2c(sc(NC(=O)c3ccc(S(=O)(=O)N(C)CC4CCCO4)cc3)c2C(N)=O)C1 (configuration not stated),i,2%,-16%,21µM*,-36%,-11%
CCOC(=O)c1c(NC(C)=O)c2c3c(sc2n1Cc1cccc(Cl)c1)CCCC3,x,x,x,15µM*,u,x
CNC(=S)N(CCc1c(C)[nH]c2ccc(Cl)cc12)Cc1cc(OC)c(OC)c(OC)c1,u,u,26µM*,u,u,u
CC1(C)CC(=O)C(/C=N/n2cnc3ccccc3c2=O)=C(O)C1,0,-2%,-1%,-12%,-11%,u
CN(CC(=O)Nc1cccc(F)c1)C(=O)c1cccc(S(=O)(=O)N2CC3(C)CC2CC(C)(C)C3)c1 (configuration not stated),u,u,13%,u,u,u
Cc1ccccc1CN1C[C@@H]2C[C@@H](c3cn[nH]c3-c3ccc(F)cc3)N3CCC[C@@]23C1=O,-51*,20%,39%,21µM*,18µM*,u
Cc1ccccc1C(=O)Nc1cccc(C(=O)OCc2cc(=O)n3c(C)csc3n2)c1,x,x,x,u,-109%,x
COc1ccc(C(=O)NCCCN2CCN(CCCNC(=O)c3ccc(OC)c(OC)c3)CC2)cc1OC,4,2%,-485%,-20%,23%,-9%
O=C(CSc1nc(=O)n(Cc2ccco2)c2c1CCC2)NCc1ccc(F)cc1,x,x,x,-16%,-22%,u
N#C/C(=C\c1ccc(OC(=O)c2ccc(Cl)s2)cc1)c1nc2ccccc2[nH]1,-3,1%,13%,u,u,u
Cc1cccc(CNc2ccnc(-c3ccc(N(C)C)cc3)n2)c1,x,x,x,12µM*,-107%,x
Cc1ccc2c(C)ccnc2c1,x,x,x,7.1µM*,10µM*,x
Cc1noc(C)c1S(=O)(=O)NC(=O)C1(C)CCN1C(=O)Cc1ccc(Cl)cc1Cl (configuration not stated),16,x,x,1%,10%,x
Cc1ccc(NC(=O)N[C@H](C(=O)O)C(C)C)c(C)c1,-5,-1%,-14%,u,-29%,6%
Cc1cccc(-n2c(C)c(C)c3c(N)ncnc32)c1,-2,u,-6%,-19%,-26%,-25%
CN(C)c1oc(/C=C/c2cccs2)nc1S(=O)(=O)c1ccccc1,-10,18µM*,23µM*,-17%,-8%,10%
SMILES,IL1B secr inh,MCF10A rereplic,SW480 rerep,TDP1 cell noCPT,DT40 TDP1 CPT,Chronic BCR inh
Fc1ccccc1Cn1nnc2c(NCCc3ccccn3)ncnc21,-11,7%[9.22 µM],-12%,-29%,-16%,8%
Cc1ccc(COc2ccc(-c3cc(C(F)(F)F)n4nc(C)cc4n3)cc2)cc1,x,x,x,-8%,-21%,x
Cc1ccc(C(=O)N/C(=C\c2cn(C)c3ccccc23)C(=O)NCCCN2CCOCC2)cc1,-3,-20%,-36%,-4%,8%,4%
O=CNc1ccc(/C=C/c2ccnc3ccccc23)cc1,x,x,x,14µM*,13µM*,x
Cc1ccc2c(c1)C1CN(C)CCC1N2S(=O)(=O)c1cccc(C(F)(F)F)c1 (configuration not stated),-20,-3%,-5%,u,u,-1%
COc1ccc(NC(C)=O)cc1S(=O)(=O)N1CC=C(c2ccccc2)CC1,8,u,-13%,9%,0%,1%
CCN1C(=O)/C(=C/C=C2/SCCN2C)SC1=S,u,-2%,-8%,13µM*,u,u
CCc1ccc(NC(=O)Cc2c(C(=O)O)c(C)cn2C)cc1,x,x,x,-1%,-2%,1%
COc1cccc2sc(=NC(=O)CS(=O)(=O)c3ccccc3)n(C)c12,3,x,x,15µM*,u,x
Cn1c(C=O)c(C#CC(C)(C)O)c2ccccc21,21,-8%,-2%,u,u,-4%
C1=Cc2ccccc2/C1=C/c1ccc2c(c1)OCO2,x,x,x,-21%,-13%,x
COc1ccc(-c2nn(CCC#N)cc2C(=O)Nc2cccc(C(=O)O)c2)cc1[N+](=O)[O-],-6,-11%,3%,12%,7%,u
C[C@H](CO)N1C[C@H](C)[C@@H](CN(C)S(=O)(=O)c2cn(C)cn2)Oc2c(NS(=O)(=O)c3cn(C)cn3)cccc2C1=O,19,1%,2%,-8%,5%,1%
O=C(Nc1ccc(OCCO)cc1)c1csc([C@@H]2O[C@H](CO)[C@H](O)[C@H](O)[C@H]2O)n1,50,x,x,19%,15%,x
Cc1ccc(CN2C(=O)CN(C3CCCCCC3)C(=O)C2c2ccc(F)cc2)cc1 (configuration not stated),x,x,x,16µM*,18µM*,2%
CC(C)c1ccc(NC(=O)C2Cc3c(-c4ccccc4Oc4ccccc4)ccnc3O2)cc1 (configuration not stated),-20,x,x,u,u,x
CSCCC(NC(=O)COc1ccccc1)C(=O)OC(C)C(=O)Nc1ccccc1C (configuration not stated),-10,2%,15%,1%,-25%,1%

# Compound activity (PubChem)
